Inconclusive results are not listed. Calls of active or inactive are those of the source. Calls come from the whole dose curve; as a rule, active = well fitted inhibition curve with a large enough effect; inconclusive = small, poorly fitted or top-dose-only effect; inactive = no such curve, though single readings can be large or run the other way.
Assay: NS1 protein of Zika virus - qHTS assay to identify small molecule inhibitors in human HEK 293 cells (AID 1347053); note: nearly all actives have a fitted effect of over 55% in size
Conditions: HEK293 ZIKV MR766 infection, NS1 TR-FRET, 24 h; series mostly up to 46.1 µM
Summary of the method: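 Read-out is a two-antibody TR-FRET for ZIKV NS1, normalized between uninfected cells and infected cells. Compound added 1 h before MR766 infection at MOI 0.5; human HEK 293 cells incubated 24 h, 37 C.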
In the case of `CC(=O)C1CCOC1=O` (stereo not drawn), the outcome is reported as “inactive”. In the case of `CC(C)c1c(CN(C)C(C)Cc2ccccc2)n(C)n(-c2ccccc2)c1=O` (stereo not drawn), the outcome is reported as “inactive”. With `CCCN(CCC)C(=O)Cc1c(-c2ccc(Cl)cc2)nc2ccc(Cl)cn12` the outcome was “inactive”. For `C[C@]12CC[C@H]3[C@@H](CC[C@@]45O[C@H]4C(O)=C(C#N)C[C@]35C)[C@H]1CC[C@H]2O`, the outcome was “inactive”. With `O=c1oc2ccccc2c(O)c1Cc1c(O)c2ccccc2oc1=O` the outcome was “inactive”. For `CC(Cc1ccccc1)N(C)Cc1ccco1` (stereo not drawn), the outcome was “inactive”. With `O=C1c2ccccc2C(=O)C1C(=O)C(c1ccccc1)c1ccccc1` the outcome was “inactive”. In the case of `C[C@]12CC[C@@H]3c4ccc(OC(=O)N(CCCl)CCCl)cc4CC[C@H]3[C@@H]1CC[C@@H]2O`, the outcome is reported as “inactive”. With `CC(C(=O)c1ccccc1)N(C)C` (stereo not drawn) the outcome was “inactive”. With `C[C@]12Cc3cn[nH]c3C[C@@H]1CC[C@@H]1[C@@H]2CC[C@@]2(C)[C@H]1CC[C@]2(C)O` the outcome was “inactive”. In the case of `C[C@@H]1CC2=CC(=O)CC[C@@H]2[C@H]2CC[C@@]3(C)[C@@H](CC[C@]3(C)O)[C@@H]21`, the outcome is reported as “inactive”. With `ClCCN1CCCC1` the outcome was “inactive”. With `c1ccc(N2CCNCC2)cc1` the outcome was “inactive”. With `CCN(CCO)CCn1c(Cc2ccccc2)nc2c1c(=O)n(C)c(=O)n2C` the outcome was “inactive”. For `C#CC(O)(C=CCl)CC` (stereo not drawn), the outcome was “inactive”. For `CCN(CC)C(=O)[C@@H]1C=C2c3cccc4[nH]cc(c34)C[C@H]2N(C)C1`, the outcome was “inactive”. In the case of `CCOP(=S)(OCC)Oc1ccc2c(C)c(Cl)c(=O)oc2c1`, the outcome is reported as “inactive”. For `CCC(CC)(CNC(=O)CCCO)c1cccc(OC)c1`, the outcome was “inactive”. In the case of `Clc1ccccc1N1CCNCC1`, the outcome is reported as “inactive”. In the case of `CCC(C)C(C)(COC(N)=O)COC(N)=O` (stereo not drawn), the outcome is reported as “inactive”. In the case of `CC[N+]1(CC)CCC(OC(=O)C(O)(c2ccccc2)c2ccccc2)C1` (stereo not drawn), the outcome is reported as “inactive”. In the case of `Clc1cccc(SC2CCNCC2)n1`, the outcome is reported as “inactive”. With `CC(Cc1ccccc1)NCCn1cnc2c1c(=O)n(C)c(=O)n2C` (stereo not drawn) the outcome was “inactive”. For `CCc1cc2c(s1)-n1c(C)nnc1CN=C2c1ccccc1Cl`, the outcome was “inactive”. For `CC(C)(N)Cc1ccccc1Cl`, the outcome was “inactive”. For `C[C@]12CCC(=O)C=C1CC[C@@H]1[C@@H]2CC[C@@]2(C)[C@H]1CC[C@]2(C)O`, the outcome was “inactive”. With `CN(C)CCc1c[nH]c2cccc(OP(=O)(O)O)c12` the outcome was “inactive”. In the case of `COc1cccc2c1C(=O)c1c(O)c3c(c(O)c1C2=O)C[C@@](O)(C(=O)CO)CC3OC1CC(N2CCOC(OC)C2)C(O)C(C)O1` (stereo partly drawn), the outcome is reported as “inactive”. For `C[C@]12CCC(=O)C=C1CC[C@@H]1[C@@H]2CC[C@]2(C)C(=O)CC[C@@H]12`, the outcome was “inactive”. For `O=C1OC(CCN2CCCCC2)OC1(c1ccccc1)c1ccccc1` (stereo not drawn), the outcome was “inactive”. For `C[C@]12CC[C@H]3[C@@H](CCC4=CC(=O)CC[C@@H]43)[C@@H]1CC[C@@H]2OC(=O)CCc1ccco1`, the outcome was “inactive”. For `C=CCC1(C(C)CC)C(=O)NC(=O)NC1=O` (stereo not drawn), the outcome was “inactive”. With `O=c1c(C2CC(c3ccc(-c4ccc(Br)cc4)cc3)Cc3ccccc32)c(O)sc2ccccc12` (stereo not drawn) the outcome was “inactive”.

From PubChem BioAssay (NCATS)
